According to PubChem BioAssay (Tox21):
Records with an inconclusive call do not appear. Active and inactive are the calls of the source. Unless noted, the call rests on the fitted dose curve; in most records, active means well fitted curve in the direction sought with a large enough effect in the repeat runs; inconclusive means weak or mixed curves; inactive means no such curve, though single readings can be large; an effect the other way counts as inactive or inconclusive.

Legend:
[1] = qHTS assay to identify small molecule agonists of the vitamin D receptor (VDR) signaling pathway - cell viability counter screen (AID 743224); further: series mostly up to about 63 µM; on the % scale 0 is the no-effect control and ±100 the full control effect; nearly all actives have a fitted effect of over 50% in size
In short: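 Counter screen run in the same wells as the VDR-bla reporter assay: CellTiter-Glo luminescence, 30 min at room temperature, after 16 h compound treatment at 37C of cells pre-plated for 4 h.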

[2] = qHTS assay to identify small molecule antagonists of the vitamin D receptor (VDR) signaling pathway - cell viability counter screen (AID 743225); further: on the % scale 0 is the no-effect control and ±100 the full control effect; nearly all actives have a fitted effect of over 50% in size
In short: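 Cells (VDR-UAS-bla HEK 293T) are plated, rested 4 h at 37C, dosed with compound and 3 nM final 1-alpha,25-dihydroxy vitamin D3, and incubated 16 h. Viability is taken from CellTiter-Glo luminescence in the reporter wells.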

[3] = qHTS assay to identify small molecule agonists of the NFkB signaling pathway (AID 1159509; active means well fitted curve in the direction sought with a large enough effect in the signal ratio in the repeat runs, not every such curve was filed as active; the % refers to the signal ratio; further: series mostly up to about 61 µM; on the % scale 0 is the no-effect control and ±100 the full control effect)
In short: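 Beta-lactamase reporter assay run in quantitative high-throughput format on an NF-kB-responsive ME-180 line, with 5 hr compound treatment and a FRET-based blue/green fluorescence readout.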

[4] = qHTS assay to identify small molecule agonists of the NFkB signaling pathway - cell viability counter screen (AID 1159515; calls by dose curve; further: series mostly up to about 61 µM; on the % scale 0 is the no-effect control and ±100 the full control effect; nearly all actives have a fitted effect of over 55% in size)
In short: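 Read by CellTiter-Glo luminescence (30 min, room temperature) in the wells also used for the beta-lactamase FRET read. ME-180 NFkB-bla cells at 2,000 per well were plated overnight, then exposed to compound for 5 hr at 37 C.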

[5] = qHTS assay to identify small molecule agonists of the endoplasmic reticulum stress response signaling pathway (AID 1159516; active means well fitted activation curve with a large enough effect in the signal ratio in the repeat runs, not every such curve was filed as active; the % refers to the signal ratio; further: on the % scale 0 is the no-effect control and ±100 the full control effect)
In short: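 Ratiometric FRET readout (405 nm excitation; 460 and 530 nm emission) of a beta-lactamase gene driven by the ER stress response element, after 2 hr substrate loading. HeLa ESRE-bla cells were seeded overnight and treated with compounds for only 5 hr at 37 C.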

[6] = qHTS assay to identify small molecule agonists of the endoplasmic reticulum stress response signaling pathway - cell viability counter screen (AID 1159517; calls by dose curve; further: series mostly up to about 61 µM; on the % scale 0 is the no-effect control and ±100 the full control effect; nearly all actives have a fitted effect of over 50% in size)
In short: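 After overnight attachment, ESRE-bla HeLa cells were treated with Tox21 library compounds for 5 hr. CellTiter-Glo luminescence, read 30 min post-addition at room temperature, reported viability.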

[7] = qHTS assay to identify small molecule antagonists of the retinoid-related orphan receptor gamma (ROR-gamma) signaling pathway - cell viability counter screen (AID 1159520); further: on the % scale 0 is the no-effect control and ±100 the full control effect; nearly all actives have a fitted effect of over 50% in size
In short: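 Cytotoxicity was read from cellular ATP (CellTiter-Glo luminescence) after 16 hr at 37 C with 1 uM doxycycline induction. The inducer was added 2 hr after compound transfer to Tet-on ROR gamma CHO cells.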

[8] = molecular target: Nuclear receptor ROR-gamma (Homo sapiens) (UniProt P51449); test: qHTS assay to identify small molecule antagonists of the retinoid-related orphan receptor gamma (ROR-gamma) signaling pathway (AID 1159521)
In short: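 RORγ antagonism is scored from reduced reporter luminescence in Tet-on CHO cells. Induction used 1 uM final doxycycline hyclate for 16 h at 37 C, following a 2 h compound exposure.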

[9] = qHTS assay to identify small molecule agonists of the AP-1 signaling pathway - cell viability counter screen (AID 1159525; calls by dose curve; further: nearly all actives have a fitted effect of over 55% in size)
In short: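 Intracellular ATP by Cell Titer Glo luminescence (30 min, RT) in the same ME-180 AP-1-bla wells after the 5 h compound exposure at 37 °C. Normalised to tetra n-octyl ammonium bromide and DMSO controls.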

[10] = qHTS assay to identify small molecule agonists of the AP-1 signaling pathway (AID 1159526; calls by dose curve; further: on the % scale 0 is the no-effect control and ±100 the full control effect)
[11] = molecular target: Retinoic acid receptor RXR-alpha (Homo sapiens) (UniProt P19793); test: qHTS assay to identify small molecule agonists of the RXR signaling pathway (AID 1159527; calls by dose curve; further: on the % scale 0 is the no-effect control and ±100 the full control effect; nearly all actives have a fitted effect of over 35% in size)
Chain of Retinoic acid receptor RXR-alpha (Homo sapiens) (P19793 whole entry, looked up): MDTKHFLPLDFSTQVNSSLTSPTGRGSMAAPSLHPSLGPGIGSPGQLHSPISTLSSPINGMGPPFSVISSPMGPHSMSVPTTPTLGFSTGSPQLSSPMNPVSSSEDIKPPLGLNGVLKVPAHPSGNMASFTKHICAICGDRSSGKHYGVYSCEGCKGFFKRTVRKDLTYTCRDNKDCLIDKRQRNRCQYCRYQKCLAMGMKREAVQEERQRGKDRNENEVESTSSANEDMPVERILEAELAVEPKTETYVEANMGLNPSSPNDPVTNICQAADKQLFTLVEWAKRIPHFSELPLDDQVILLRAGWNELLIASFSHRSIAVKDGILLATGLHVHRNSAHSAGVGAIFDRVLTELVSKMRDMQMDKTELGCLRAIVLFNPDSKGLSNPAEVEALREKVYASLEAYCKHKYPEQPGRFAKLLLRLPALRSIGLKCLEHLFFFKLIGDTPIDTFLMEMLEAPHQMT
In short: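 qHTS of the Tox21 10K library in GeneBLAzer RXR-alpha HEK 293T cells carrying a beta-lactamase reporter […]; 16 hr treatment, 9-cis retinoic acid as agonist control, FRET read-out.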

[12] = qHTS assay to identify small molecule agonists of the RXR signaling pathway - cell viability counter screen (AID 1159529)
In short: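 Cell viability is measured by CellTiter-Glo luminescence, 30 min at room temperature, in wells already read for beta-lactamase. Engineered HEK 293T cells (RXR-alpha-UAS-bla) are dosed 16 hr at 37 C. Tetraoctyl ammonium bromide serves as positive control.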

[13] = qHTS assay to identify small molecule antagonists of the retinoid acid receptor (RAR) signaling pathway - cell viability counter screen (AID 1159551); further: on the % scale 0 is the no-effect control and ±100 the full control effect; nearly all actives have a fitted effect of over 35% in size
In short: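 Cytotoxicity counter screen: ATP content quantified by CellTiter-Glo luminescence in C3RL4 cells treated 6 hr at 37 C with compound and retinol (1 uM final). Cells plated at 1,000/well and cultured overnight before dosing.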

[14] = qHTS assay to identify small molecule antagonists of the retinoic acid receptor (RAR) signaling pathway (AID 1159552)
In short: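 Quantitative HTS in C3RL4 RARE-luciferase reporter cells. Compounds were added with 1 uM (final) retinol; luminescence was read after 6 hr.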

[15] = qHTS assay to identify small molecule agonists of the retinoic acid receptor (RAR) signaling pathway (AID 1159553); further: potency means the concentration at half of the fitted maximal effect; on activation: on the % scale 0 is the no-effect control and ±100 the full control effect
In short: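 Luminescence was measured 30 min after luciferase reagent addition at room temperature. Before that, C3RL4 reporter cells (1,000 per well, plated overnight) were treated with compound for 6 hr at 37 C and 5% CO2.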

[16] = qHTS assay to identify small molecule antagonists of the estrogen related receptor (ERR) signaling pathway from Tox21 library - cell viability counter screen (AID 1224834); further: on the % scale 0 is the no-effect control and ±100 the full control effect; nearly all actives have a fitted effect of over 30% in size
In short: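 CellTiter-Fluor fluorescence, read after 30 min at 37 C, measures viability of ERR cells. Cells plated at 2,000/well and incubated 6 h before pin-tool compound addition, then exposed 17.5 hours at 37 C.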

[17] = molecular target: Luciferin 4-monooxygenase (Photinus pyralis) (UniProt P08659); test: qHTS assay to identify small molecule inhibitors of firefly luciferase (AID 1224835); further: nearly all actives have a fitted effect of over 25% in size; further: potency means the concentration at half of the fitted maximal effect
Chain of Luciferin 4-monooxygenase (Photinus pyralis) (P08659 whole entry, looked up): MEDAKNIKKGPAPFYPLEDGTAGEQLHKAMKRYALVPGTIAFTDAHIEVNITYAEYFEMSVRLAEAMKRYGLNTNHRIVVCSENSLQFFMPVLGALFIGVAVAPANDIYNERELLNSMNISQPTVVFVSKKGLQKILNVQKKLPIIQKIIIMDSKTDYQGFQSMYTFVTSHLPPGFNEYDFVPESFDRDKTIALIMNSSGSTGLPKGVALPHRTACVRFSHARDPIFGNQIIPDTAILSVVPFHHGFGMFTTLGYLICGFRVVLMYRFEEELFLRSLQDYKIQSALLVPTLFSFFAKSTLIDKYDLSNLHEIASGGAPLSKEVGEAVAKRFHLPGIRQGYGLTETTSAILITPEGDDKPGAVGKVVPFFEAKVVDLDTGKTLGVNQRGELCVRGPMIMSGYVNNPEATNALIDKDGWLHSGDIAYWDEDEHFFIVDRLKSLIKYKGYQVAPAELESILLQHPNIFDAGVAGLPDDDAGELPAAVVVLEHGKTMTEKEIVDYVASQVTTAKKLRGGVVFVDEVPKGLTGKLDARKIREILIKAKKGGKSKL
In short: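 Inhibition of purified Photinus luciferase is measured by luminescence. Substrate levels (D-luciferin, ATP) sit at their KM values. Each compound is tested in a concentration series.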

[18] = molecular target: Nuclear receptor subfamily 1 group I member 3 (Homo sapiens) (UniProt Q14994); test: qHTS assay to identify small molecule antagonists of the constitutive androstane receptor (CAR) signaling pathway (AID 1224838);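 further: HepG2 cells stably expressing hCAR with CYP2B6 luciferase reporter stimulated by CITCO; on the % scale 0 is the no-effect control and ±100 the full control effect; nearly all actives have a fitted effect of over 40% in size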
Chain of Nuclear receptor subfamily 1 group I member 3 (Homo sapiens) (Q14994 whole entry, looked up): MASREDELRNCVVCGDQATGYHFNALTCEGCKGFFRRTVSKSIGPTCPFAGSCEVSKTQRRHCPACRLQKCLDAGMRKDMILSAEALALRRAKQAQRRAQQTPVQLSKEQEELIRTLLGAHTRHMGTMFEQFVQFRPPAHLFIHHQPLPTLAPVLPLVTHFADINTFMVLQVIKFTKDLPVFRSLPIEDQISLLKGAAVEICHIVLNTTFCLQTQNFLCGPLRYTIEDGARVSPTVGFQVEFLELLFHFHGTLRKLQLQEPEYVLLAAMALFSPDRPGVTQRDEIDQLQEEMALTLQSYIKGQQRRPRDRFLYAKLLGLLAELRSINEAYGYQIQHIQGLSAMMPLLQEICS
In short: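 Antagonism measured as luciferase signal (ONE-Glo, 30 min, room temperature) in CAR-stimulated cells: HepG2-CYP2B6-hCAR double-stable line exposed 24 hr at 37 C to compound in a 15-point series plus 50 nM CITCO.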

[19] = qHTS assay to identify small molecule agonists of the constitutive androstane receptor (CAR) signaling pathway - cell viability counter screen (AID 1224836); further: series mostly up to about 92 µM; on the % scale 0 is the no-effect control and ±100 the full control effect; nearly all actives have a fitted effect of over 45% in size
In short: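 Counter screen multiplexed with the CAR reporter readout: HepG2 cells co-transfected with hCAR and the CYP2B6-2.2kb construct receive a 15-concentration compound series and 0.75 uM PK11195 (final), then CellTiter-Fluor fluorescence is read after 23 h.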

[20] = qHTS assay to identify small molecule antagonists of the constitutive androstane receptor (CAR) signaling pathway - cell viability counter screen (AID 1224837); further: series mostly up to about 92 µM; on the % scale 0 is the no-effect control and ±100 the full control effect; nearly all actives have a fitted effect of over 45% in size
In short: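 Cytotoxicity counter-screen: CellTiter-Fluor fluorescence after 23 h compound exposure (15-point qHTS) in double-stable HepG2-CYP2B6-hCAR cells, with 50 nM CITCO added.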

ONc1ccccc1
inactive: outcome [1] | outcome [2] | outcome [3] | outcome [4] | outcome [5] | outcome [6] | outcome [7] | outcome [8] | outcome [9] | outcome [10] | Potency [11] | outcome [12] | outcome [13] | outcome [14] | outcome [16] | Potency [18]
active: Potency [15] 24.1 µM | Potency [17] 22.2 µM

NCc1ccc(S(N)(=O)=O)cc1
inactive: outcome [1] | outcome [3] | outcome [4] | outcome [5] | outcome [6] | outcome [7] | outcome [8] | outcome [9] | outcome [10] | Potency [11] | outcome [12] | outcome [13] | outcome [14] | Potency [15] | outcome [16] | Potency [17] | Potency [18]

C#CCN[C@@H]1CCc2ccccc21
inactive: outcome [1] | outcome [2] | outcome [3] | outcome [4] | outcome [5] | outcome [6] | outcome [7] | outcome [8] | outcome [10] | Potency [11] | outcome [12] | outcome [13] | outcome [14] | Potency [15] | outcome [16] | Potency [17] | outcome [19] | outcome [20] | Potency [18]

CCC(C)OC(C)CC (stereo not drawn)
inactive: outcome [1] | outcome [3] | outcome [4] | outcome [5] | outcome [6] | outcome [7] | outcome [8] | outcome [10] | Potency [11] | outcome [12] | outcome [13] | outcome [14] | Potency [15] | outcome [16] | Potency [17] | outcome [19] | outcome [20] | Potency [18]

CCn1cc(C(=O)O)c(=O)c2cnc(N3CCCC3)nc21
inactive: activity change, negative = cytotoxicity [1] 7.07% [at 13.2 µM] | viability change, negative = cytotoxic [2] -2.96% [at 6.95 µM] | activation [3] 0.219% [at 6.95 µM] | activity, negative = cytotoxic [4] -27.6% [at 6.95 µM] | activation [5] 1.19% [at 6.95 µM] | activity change, negative = cytotoxicity [6] -11.8% [at 6.95 µM] | activity, negative = cytotoxicity [7] 1.16% [at 8.39 µM] | activity change, negative = inhibition [8] 14.3% [at 8.39 µM] | activation [10] -6.77% [at 6.97 µM] | activation [11] 0.584% [at 6.98 µM] | activity change, negative = cytotoxicity [12] -1.74% [at 6.97 µM] | activity change, negative = cytotoxicity [13] 0.0795% [at 8.39 µM] | activity, negative = inhibition [14] 5.14% [at 8.39 µM] | activation [15] 1.53% [at 8.36 µM] | viability change, negative = cytotoxic [16] 0.102% [at 8.39 µM] | activity change, negative = inhibition [17] 2.85% [at 10.5 µM] | viability change, negative = cytotoxic [19] 6.12% [at 8.39 µM] | activity change, negative = cytotoxicity [20] 1.8% [at 8.39 µM] | activity, negative = inhibition [18] -3.92% [at 8.39 µM]

CCCC(CC)c1ccccc1 (stereo not drawn)
inactive: outcome [1] | outcome [2] | outcome [3] | outcome [4] | outcome [5] | outcome [6] | outcome [7] | outcome [8] | outcome [10] | Potency [11] | outcome [12] | outcome [13] | outcome [14] | Potency [15] | outcome [16] | Potency [17] | outcome [19] | outcome [20] | Potency [18]

C[C@]12CCC(=O)C=C1CC[C@H]1[C@@H]3CC[C@](O)(C(=O)CO)[C@@]3(C)C[C@H](O)[C@@]12F
inactive: outcome [1] | outcome [3] | outcome [4] | outcome [5] | outcome [6] | outcome [7] | outcome [8] | outcome [10] | Potency [11] | outcome [12] | outcome [13] | outcome [14] | Potency [15] | outcome [16] | Potency [17] | outcome [19] | outcome [20] | Potency [18]
